Source: PubChem BioAssay (National Center for Advancing Translational Sciences (NCATS))
ATXN2 expr inh: Primary qHTS for Inhibitors of ATXN expression | hit rate 0.72% among 360,000 | Potency, µM (top dose mostly 57 µM), without a hit: top-dose activity change, negative = inhibition, hits mostly inhibitors | AID 1745845, 2022 | HEK-293 ATXN2-luciferase reporter, luminescence, 24 h; further: on the % scale 0 is the no-effect control and ±100 the full control effect; nearly all actives have a fitted effect of over 55% in size
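ATXN2-luciferase reporter cells (luciferase flanked by upstream and downstream ATXN2 gene portions) were treated 24 h at 37 °C with compounds at up to 57 uM. SteadyGlo luminescence gave expression; GF-AFC fluorescence gave viability.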
TGFb inhibitor: qHTS for Inhibitors of TGF-b; HepG2 CAGA-GFP TGF-b/SMAD3 reporter, GFP fluorescence, 18 h; TGF-beta stimulated, 500 pg/mL final; Potency, µM (highest dose often 46.1 µM), without a hit: at the highest dose activity, negative = inhibition, hits mostly inhibitors; hit rate 1.2% among 410,000; AID 588855, 2011; further: on the % scale 0 is the no-effect control and ±100 the full control effect; nearly all actives have a fitted effect of over 65% in size
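HEPG2 CAGA-GFP, 1000 cells/well; 2 h settle, 37 C; cpd via pin tool; TGF-b 500 pg/mL final; 18 h, 37 C; GFP imaging ex488/em500-530; %Activity normalised to -TGF-b and +DMSO controls; CRC fit, curve class.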
HepG2 tox: qHTS for Inhibitors of TGF-b: Cytotox Counterscreen. HepG2 CAGA-GFP viability, ATP luminescence, 18 h. Potency, µM (highest dose often 46.1 µM), without a hit: at the highest dose activity change, negative = cytotoxicity, most hits filed as cytotoxic. hit rate 0.76% among 410,000. AID 588856, 2011
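CellTiter-Glo luminescence gave cytotoxicity after 18 hours at 37 degrees C. The cells were HepG2 CAGA-GFP in 1% FBS DMEM, stimulated with 500 pg/mL TGF-beta after compound addition. %Activity was normalised to no-cell wells (complete cell-killing) and DMSO (no toxicity), and curves were fitted and classified.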
DT40 TDP1 no CPT: qHTS for Inhibitors of human tyrosyl-DNA phosphodiesterase 1 (TDP1): qHTS in cells in absence of CPT; DT40 Tdp1-/- hTDP1 cells, no CPT, ATP luminescence, 48 h; Potency, µM (highest dose often 46.2 µM), inactives show at the top dose activity change, negative = growth inhibition, actives largely listed as inhibitors; hit rate 15% among 420,000; further: on the % scale 0 is the no-effect control and ±100 the full control effect; nearly all actives have a fitted effect of over 55% in size
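DT40 Tdp1-/-;hTDP1 cells, no CPT (DMSO vehicle only), 400 cells/well; compounds pin-transferred; ≥48 hr, 37 °C; CellTiter-Glo 30 min RT dark, luminescence read.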
TDP1 cell CPT: qHTS for Inhibitors of human tyrosyl-DNA phosphodiesterase 1 (TDP1): qHTS in cells in presence of CPT | chicken DT40 Tdp1-/-;hTDP1 cells + 20 nM CPT, ATP luminescence, 48 h | Potency, µM (top dose mostly 46.2 µM), for the others: at the top dose activity change, negative = growth inhibition, hits mostly inhibitors | hit rate 12% among 420,000; further: on the % scale 0 is the no-effect control and ±100 the full control effect; nearly all actives have a fitted effect of over 55% in size
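Chicken DT40 Tdp1-/- cells complemented with human TDP1, 400 cells/well, exposed to compounds plus 20 nM camptothecin for at least 48 h at 37 C; viability read as ATP content by CellTiter-Glo luminescence.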
S2 tox: Viability Counterscreen for Primary qHTS for Inhibitors of ATXN expression; S2 cells (HEK-293 line with an ATXN2-luciferase reporter) viability, CellTiter-Fluor protease fluorescence, 24 h; Potency, µM (highest dose often 56.7 µM), usual class: cytotoxic; hit rate 0.49% among 400,000; further: nearly all actives have a fitted effect of over 40% in size
Starred values were filed as active, the others as inactive; i = inactive; ? = inconclusive; nt = no result given; [ ] = dose if it differs, or a comment. Rows were chosen to be rich in hits. Some 17% of all compounds tested hit in one or more screens of this group. The call rests on the fitted dose curve; in most records, active means well fitted curve in the direction sought with a large enough effect; inconclusive means small, poorly fitted or top-dose-only effect, or another doubt; inactive means no such curve, though single readings can be large; an effect the other way counts as inactive or inconclusive. Potency means the concentration at half of the fitted maximal effect.

SMILES	ATXN2 expr inh	TGFb inhibitor	HepG2 tox	DT40 TDP1 no CPT	TDP1 cell CPT	S2 tox
O=C(Cn1c(=O)oc2cc(S(=O)(=O)NCc3ccccc3)ccc21)N(CCO)Cc1ccccc1	nt	?	-15%	15µM*	?	nt
C[N+]1(C)CCN(CC(O)(c2ccccc2)C2CCCCC2)CC1 (centres undefined)	nt	nt	nt	-15%	2%	i
O=CNc1cc(-c2ccc(C(=O)NC3CC3)cc2)cn2c(-c3ccccc3)cnc12	0%	-16%	-16%	7.3µM*	10µM*	?
O=C(C1CCCN(Cc2cccc(Cl)c2)C1)N1CCCCC1 (centres undefined)	nt	2%	-8%	26µM*	?	i
CC(CNS(=O)(=O)c1ccc2c(c1)NC(=O)CCS2)c1ccccc1 (centres undefined)	-19%	-23%	-4%	-24%	-28%	i
Cn1cccc1C(=O)N1CCC2(CC1)CN(C(c1ccccc1)c1ccccc1)C2	nt	nt	nt	12µM*	?	nt
Cc1ccc(S(=O)(=O)Nc2ccc(C(=O)Nc3ccncc3)cc2)cc1	5%	19%	-2%	?	15µM*	i
Cc1ccc2cc(C#N)c(N3CCCN(S(=O)(=O)c4ccccc4)CC3)nc2c1	-18%	8%	0%	26µM*	?	i
COC(=O)c1ccc(C(=O)NC2CCCN(Cc3ccc(Cl)cc3)C2)nc1 (centres undefined)	1%	-17%	-11%	?	?	i
COc1ccc(NC(=O)C2CCN(c3nc4ccccc4[nH]3)CC2)cc1OC	nt	0%	-6%	-4%	-4%	nt
Cc1ccc(NC(=O)CSc2nnc3c(n2)[nH]c2ccccc23)cc1	1%	-6%	5%	8%	3%	i
CC(Nc1cccc2ccccc12)C(=O)N/N=C/c1ccccn1 (centres undefined)	-36%	?	-22%	21µM*	26µM*	i
O=C(NCc1ccccn1)c1cnn(-c2nccc(-c3ccccc3F)n2)c1C1CC1	nt	nt	nt	-15%	-7%[9.04 µM]	i
COC(=O)C=C1CCC2C3CCC4=CC(=O)C(Br)CC4(C)C3C(=O)CC12C (centres undefined)	32µM*	10%	-30%	16µM*	?	nt
CC(C)Oc1ccc(CNC(=O)CCCN2C(=O)C(c3ccccc3)Oc3cccnc32)cc1 (centres undefined)	-8%	11%	0%	12%	-23%	i
COc1ccc(CCNC(=O)CN2CCN(c3cccc(C(F)(F)F)c3)CC2)cc1	nt	-9%	-46%	?	?	nt
COc1ccc(CNC(=O)CN(Cc2ccc(C)cc2)C(=O)c2csnn2)cc1	-11%	?	-31%	-11%	0%	i
O=c1c2ccccc2nc(/C=C/c2ccc(O)cc2)n1CCc1ccccc1	?	?	-31%	8.2µM*	7.3µM*	nt
CSc1ncccc1C(=O)OCC(=O)c1[nH]c(C)c(C(C)=O)c1C	7%	3%	-27%	?	18µM*	i
CN1C2CCC1/C(=C\c1ccccc1F)C(=O)/C2=C/c1ccccc1F	-36%	0%	-27%	?	?	?
O=C(COC(=O)c1cccs1)Nc1cccc(S(=O)(=O)N2CCOCC2)c1	5%	-2%	14%	2%	1%	i
Nc1cc(Cl)ccc1CN1C(=O)c2ccccc2C1=O	91%	-6%	-13%	?	?	i
Cc1nnnn1CC(=O)Nc1cccc([N+](=O)[O-])c1	nt	3%	-21%	-3%	8%	i
CN(C)CCN(Cc1ccccc1)S(=O)(=O)c1ccc2[nH]c(=O)ccc2c1	-19%	27%	0%	1%	-7%	i
O=C(NCCN1CCCCC1)c1ccc(Cn2c(SCc3cccc(F)c3)nc3cccnc32)cc1	nt	-23%	-33%	?	?	nt
SMILES	ATXN2 expr inh	TGFb inhibitor	HepG2 tox	DT40 TDP1 no CPT	TDP1 cell CPT	S2 tox
NNC(=O)CNC(=O)Nc1n[nH]c(=S)s1	0%	4%	-2%	-15%	-3%	i
CC1CCCN(C(=O)c2ccncc2)C1 (centres undefined)	1%	0%	4%	13%	2%	i
Cc1ccc(N=Cc2c(O)n(-c3ccc4c(c3)OCO4)c(=O)c3ccccc23)cc1	-10%	2%	-8%	?	?	i
Cc1nc(N2CCCC2)c2nnn(Cc3ccccc3Cl)c2n1	-10%	17%	2%	26µM*	13µM*	i
COC(=O)[C@@]12C[C@@H](CC(=O)N3CCCC3)C(=O)N(Cc3ccco3)C1=CCC(C)(C)C2	nt	nt	nt	16µM*	?	nt
Cc1cc(C)cc(N(C(=O)c2snc(C(N)=O)c2N)C(C(=O)NCC2CCCO2)c2cccs2)c1 (centres undefined)	-12%	6%	5%	26µM*	23µM*	?
O=S(=O)(Nc1nc2ccccc2nc1Nc1cccc(S(=O)(=O)N2CCCCC2)c1)c1ccccc1	?	71%	-40%	5.8µM*	6.5µM*	?
O=C(CNc1ccc2ccccc2c1)N/N=C/c1ccncc1	-15%	7%	-49%	1%	-6%	i
O=c1[nH]c(=O)n([C@H]2C[C@@H](O)[C@@H](CO)O2)cc1C=CBr	7%	nt	nt	nt	nt	nt
N=c1oc2ccccc2cc1-c1nc(-c2ccccc2)cs1	36%	16%	1%	23µM*	?	nt
O=C1CCc2cc(Br)ccc2O1	-9%	?	7%	?	1%	i
COc1ccc(S(=O)(=O)N2CCCCC2)cc1NC(=O)c1ccc2ccccc2n1	10%	11%	2%	13µM*	15µM*	i
Cn1ccc2c(N3CCCCCCC3)cc3c(c21)C1CCC3O1 (centres undefined)	0%	?	-21%	21µM*	?	i
CCCCCCNC(=O)CCCCCNS(=O)(=O)c1ccc(OC)cc1	-7%	-3%	-10%	?	18µM*	i
COCC1CCN(C(=O)c2ccc3oc(CCc4ccccc4)nc3c2)C1 (centres undefined)	nt	11%	2%	?	?	i
